“And” between values parts separate entries of the source, which are not always exact repeats. Identical values can stand only once. Records with an inconclusive call do not appear. The source made the active and inactive calls. Calls follow the shape of the dose curve; as a rule, active = well fitted inhibition curve with a large enough effect; inconclusive = small, poorly fitted or top-dose-only effect; inactive = flat fitted curve, though single readings scatter.
Assays:
HB3 = experiment: qHTS profiling for inhibitors of Plasmodium falciparum proliferation (AID 504749); details: P. falciparum in erythrocytes, SYBR Green DNA, 72 h; series mostly up to 28.7 µM
Method in brief: (§1)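 SYBR Green fluorescence (ex 485 nm, em 535 nm) reports parasite DNA after 72 h compound exposure of infected red cells at 0.3% parasitemia, 2.5% hematocrit; signal normalized to 0.29 uM artemisinin and vehicle wells.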

ICS = experiment: as above; details: P. falciparum in erythrocytes, SYBR Green DNA, 72 h; series mostly up to 28.7 µM
Method in brief: as §1

JCK = experiment: as above; details: P. falciparum in erythrocytes, SYBR Green DNA, 72 h; series mostly up to 28.7 µM
Method in brief: as §1

N140 = experiment: as above; details: P. falciparum in erythrocytes, SYBR Green DNA, 72 h; series mostly up to 28.7 µM
Method in brief: as §1

P93_24 = experiment: as above; details: P. falciparum in erythrocytes, SYBR Green DNA, 72 h; series mostly up to 28.7 µM
Method in brief: as §1

P94_40 = experiment: as above; details: P. falciparum in erythrocytes, SYBR Green DNA, 72 h; series mostly up to 28.7 µM
Method in brief: as §1

PAD = experiment: as above; details: P. falciparum in erythrocytes, SYBR Green DNA, 72 h; series mostly up to 28.7 µM
Method in brief: as §1

PC15 = experiment: as above; details: P. falciparum in erythrocytes, SYBR Green DNA, 72 h; series mostly up to 28.7 µM
Method in brief: as §1

PC49 = experiment: as above; details: P. falciparum in erythrocytes, SYBR Green DNA, 72 h; series mostly up to 28.7 µM
Method in brief: as §1

SC27B = experiment: as above; details: P. falciparum in erythrocytes, SYBR Green DNA, 72 h; series mostly up to 28.7 µM
Method in brief: as §1

TAB109 = experiment: as above; details: P. falciparum in erythrocytes, SYBR Green DNA, 72 h; series mostly up to 28.7 µM
Method in brief: as §1

TAB113 = experiment: as above; details: P. falciparum in erythrocytes, SYBR Green DNA, 72 h; series mostly up to 28.7 µM
Method in brief: as §1

TAB165 = experiment: as above; details: P. falciparum in erythrocytes, SYBR Green DNA, 72 h; series mostly up to 28.7 µM
Method in brief: as §1

W2 = experiment: as above; details: P. falciparum in erythrocytes, SYBR Green DNA, 72 h; series mostly up to 28.7 µM
Method in brief: as §1

CRL-7250 = normal cell line; experiment: Cytotoxic Profiling of Annotated Libraries Using Quantitative High-Throughput Screening (AID 1296008); details: Five cell lines viability, CellTiter-Glo ATP luminescence, 48-72 h; max response: hits give low values; as to max response: % is scaled to controls: 0 for no effect and ±100 for the full control effect
Method in brief: (§2)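 Cells exposed to compounds for 48 or 72 hr at 37 degrees Celsius. Viability read as ATP-coupled luminescence with CellTiter-Glo after 10 min at room temperature.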

HaCat = experiment: as above; details: Five cell lines viability, CellTiter-Glo ATP luminescence, 48-72 h; max response: hits give low values
Method in brief: as §2

KB-3-1 = experiment: as above; details: Five cell lines viability, CellTiter-Glo ATP luminescence, 48-72 h; max response: hits give low values
Method in brief: as §2

GB4 = experiment: qHTS profiling for inhibitors of Plasmodium falciparum proliferation (AID 504749); details: P. falciparum in erythrocytes, SYBR Green DNA, 72 h; series mostly up to 28.7 µM
Method in brief: as §1

PC26 = experiment: as above; details: P. falciparum in erythrocytes, SYBR Green DNA, 72 h; series mostly up to 28.7 µM
Method in brief: as §1

HEK293 = experiment: Cytotoxic Profiling of Annotated Libraries Using Quantitative High-Throughput Screening (AID 1296008); details: Five cell lines viability, CellTiter-Glo ATP luminescence, 48-72 h; max response: hits give low values; as to max response: % is scaled to controls: 0 for no effect and ±100 for the full control effect
Method in brief: as §2
Also: nearly all actives have a fitted effect of over 60% in size.
Potency is read from the fitted curve at half-maximal effect.

CCOc1ccc2nc3cc(N)ccc3c(N)c2c1
active: Potency (HB3) 8.91 µM | Potency (ICS) 4.47 µM | Potency (JCK) 10 µM | Potency (N140) 10 µM | Potency (P93_24) 3.55 µM | Potency (P94_40) 5.62 µM | Potency (PAD) 7.08 µM | Potency (PC15) 10 µM | Potency (PC49) 7.94 µM | Potency (SC27B) 7.94 µM | Potency (TAB109) 3.98 µM | Potency (TAB113) 4.47 µM | Potency (TAB165) 10 µM | Potency (W2) 3.38 µM | Potency (CRL-7250) 11.9 µM
inactive: max response (HaCat) -2.56% | max response (KB-3-1) -2.82%

COC1=CC(=O)C[C@@H](C)[C@]12Oc1c(Cl)c(OC)cc(OC)c1C2=O
inactive: Potency (GB4) | Potency (HB3) | Potency (ICS) | Potency (JCK) | Potency (N140) | Potency (P93_24) | Potency (P94_40) | Potency (PAD) | Potency (PC15) | Potency (PC26) | Potency (PC49) | Potency (SC27B) | Potency (TAB109) | Potency (TAB113) | Potency (TAB165) | Potency (W2) | outcome (CRL-7250) | max response (KB-3-1) -57.5%
active: Potency (HaCat) 23.7 µM

C=C1C[C@H]2[C@@H]3C=C(C)C4=CC(=O)CC[C@]4(C)[C@H]3CC[C@]2(C)[C@@]1(OC(C)=O)C(C)=O
inactive: max response (CRL-7250) 1.09% | max response (HaCat) -2.22% | max response (KB-3-1) 17.3%

CN(C)C(=S)SC(=S)N(C)C
inactive: max response (KB-3-1) 31.5%
active: Potency (GB4) 13.5 µM | Potency (HB3) 5.01 µM | Potency (ICS) 5.01 µM | Potency (N140) 11.2 µM | Potency (P93_24) 8.91 µM | Potency (P94_40) 11.2 µM | Potency (PAD) 5.01 µM | Potency (TAB113) 11.2 µM | Potency (TAB165) 11.2 µM | Potency (W2) 9.53 µM | Potency (CRL-7250) 8.41 µM | Potency (HEK293) 5.96 µM

COc1cc2c(cc1OC)C(C(C(=O)N(CCc1ccc(OC)c(OC)c1OC)CCc1ccc(OC)c(OC)c1OC)c1ccccc1)=NCC2 (stereo not drawn)
active: Potency (GB4) 7.57 µM | Potency (HB3) 5.01 µM | Potency (ICS) 0.199 µM | Potency (JCK) 10 µM | Potency (P93_24) 2.24 µM | Potency (P94_40) 2.51 µM | Potency (PAD) 1 µM | Potency (PC15) 2.51 µM | Potency (PC26) 4.78 µM | Potency (PC49) 1 µM | Potency (SC27B) 2.24 µM | Potency (TAB109) 3.16 µM | Potency (TAB113) 2.82 µM | Potency (TAB165) 1.26 µM | Potency (W2) 1.07 µM
inactive: max response (CRL-7250) -6.63% | outcome (HaCat) | max response (KB-3-1) 28%

CCCCOc1ccc(OCCCN2CCOCC2)cc1
inactive: Potency (GB4) | Potency (HB3) | Potency (ICS) | Potency (JCK) | Potency (N140) | Potency (P93_24) | Potency (P94_40) | Potency (PAD) | Potency (PC15) | Potency (PC26) | Potency (PC49) | Potency (SC27B) | Potency (TAB109) | Potency (TAB113) | Potency (TAB165) | Potency (W2) | max response (CRL-7250) 2.95% | max response (HaCat) -3.82% | max response (KB-3-1) 3.23%

CCCCCC=CCC=CCCCCCCCC(=O)OCC
inactive: Potency (GB4) | Potency (HB3) | Potency (ICS) | Potency (JCK) | Potency (N140) | Potency (P93_24) | Potency (P94_40) | Potency (PAD) | Potency (PC15) | Potency (PC26) | Potency (PC49) | Potency (SC27B) | Potency (TAB109) | Potency (TAB113) | Potency (TAB165) | Potency (W2) | max response (CRL-7250) -11.8% | outcome (HaCat) | max response (KB-3-1) -4.13%

Oc1ccc(Cl)c2cccnc12
inactive: Potency (JCK) | Potency (N140) | Potency (P93_24) | Potency (P94_40) | Potency (PAD) | Potency (PC15) | Potency (PC26) | Potency (PC49) | Potency (SC27B) | Potency (TAB109) | Potency (TAB113) | Potency (TAB165) | outcome (CRL-7250) | outcome (HaCat) | max response (KB-3-1) -11.9%
active: Potency (ICS) 11.2 µM

O=C1[C@H]2CCCC[C@H]2C(=O)N1CCCCN1CCN(c2nsc3ccccc23)CC1
active: Potency (W2) 15.1 µM
inactive: Potency (JCK) | Potency (N140) | Potency (P94_40) | Potency (PAD) | Potency (PC49) | Potency (SC27B) | Potency (TAB109) | Potency (TAB113) | outcome (CRL-7250) | max response (HaCat) -5.6% | max response (KB-3-1) 2.4%

C[C@]12CCC(=O)C=C1[C@@H]1C[C@@H]1[C@H]1[C@@H]3[C@@H]4C[C@@H]4[C@@]4(CCC(=O)O4)[C@@]3(C)CC[C@@H]12
inactive: outcome (CRL-7250) | max response (HaCat) -9.08%

COc1cccc2c1C(=O)c1c(O)c3c(c(O)c1C2=O)C[C@@](O)(C(C)=O)C[C@@H]3O[C@H]1C[C@H](N)[C@H](O)[C@H](C)O1
active: Potency (GB4) 1.9 µM | Potency (HB3) 4.47 µM | Potency (ICS) 1.41 µM | Potency (JCK) 11.2 µM | Potency (N140) 4.47 µM | Potency (P93_24) 3.98 µM | Potency (P94_40) 3.55 µM | Potency (PAD) 4.47 µM | Potency (PC15) 10 µM | Potency (PC26) 5.36 µM | Potency (PC49) 7.08 µM | Potency (SC27B) 5.01 µM | Potency (TAB109) 3.55 µM | Potency (TAB113) 5.01 µM | Potency (TAB165) 2.24 µM | Potency (W2) 1.35 µM | Potency (CRL-7250) 0.075 µM | Potency (HEK293) 0.0473 µM

C=C1C(=C/C=C2\CCC[C@]3(C)[C@@H]([C@H](C)/C=C/[C@@H](O)C4CC4)CC[C@@H]23)C[C@@H](O)C[C@@H]1O
inactive: outcome (CRL-7250) | outcome (HaCat) | max response (KB-3-1) 29.7%

O=C(Nc1ccc(Oc2ccc(Cl)cc2)c(Cl)c1)c1cc(I)cc(I)c1O
inactive: Potency (GB4) | Potency (HB3) | Potency (JCK) | Potency (N140) | Potency (P93_24) | Potency (P94_40) | Potency (PAD) | Potency (PC15) | Potency (PC26) | Potency (PC49) | Potency (SC27B) | Potency (TAB109) | Potency (TAB113) | max response (CRL-7250) -12.5% | max response (HaCat) 1.19%

CN(C)CCCOc1nn(Cc2ccccc2)c2ccccc12
inactive: Potency (HB3) | Potency (ICS) | Potency (N140) | Potency (P94_40) | Potency (PAD) | Potency (PC15) | Potency (PC49) | Potency (SC27B) | Potency (TAB109) | Potency (TAB113) | max response (CRL-7250) 1.45% | max response (HaCat) 3.55% | max response (KB-3-1) -14.4% and -24.2%
active: Potency (W2) 2.28 µM

From PubChem BioAssay (NCATS)
